The source of these data is PubChem BioAssay (NCI).

Some test systems named below: NCI-H23 lung; NCI-H226 lung; NCI-H322M lung; HOP-62 NSCLC; NCI-H460 lung; HOP-92 NSCLC; NCI-H522 lung; A549/ATCC NSCLC; 786-0 renal; COLO 205 colon; DU-145 prostate; K-562 leukemia; MALME-3M melanoma; MDA-MB-231 breast; RXF 393 renal; SF-268 CNS; SF-295 CNS; SF-539 CNS; UACC-257 melanoma; M14 melanoma.
Experiment in all cases: NCI-60 one-dose screen, 48 h (100 = growth as untreated, 0 = no growth, -100 = all killed)
Holding throughout (details): 10 µM unless noted

Several values for one entry are separate records, joined by “and”; a condition that tells them apart may be missing. Equal values may be shown once. Compounds without any hit were thinned out: in the full panel of roughly 83,000, 20% have a hit.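 Plates (96-well) were seeded with cells, treated with compound at one concentration, and incubated for 48 hours before percent growth was determined.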 Unmarked numbers belong to inactive results. Activity calls are given as the source filed them. The calls were made as follows: active = growth percent below 10; inactive = the rest.

`COc1ccc(O)c2c(=O)c3c(OC)cc4c(c3oc12)[C@@H]1C=CO[C@@H]1O4`: the growth in the assay with NCI-H23 lung is 6.73% (active); with NCI-H226 lung, 36.8%; in the assay with NCI-H322M lung it was 42.4%; in the assay on HOP-62 NSCLC, 36.6%; with NCI-H460 lung, 8.73% (active); in the assay on HOP-92 NSCLC it was 70.5%. The growth is 41.9% with NCI-H522 lung; 50% with A549/ATCC NSCLC; 74.6% in the assay with 786-0 renal; 36.1% in the assay with COLO 205 colon; 21.9% with DU-145 prostate; 101% in the assay with K-562 leukemia. For the same molecule, the growth with MALME-3M melanoma was 62.8%; in the assay on MDA-MB-231 breast, 67%; with RXF 393 renal, 61.6%; with SF-268 CNS it was 54.9%; with SF-295 CNS it was 81.6%; in the assay with SF-539 CNS, 37.9%. The values for the growth with UACC-257 melanoma and in the assay with M14 melanoma were 89.6% and 67.4%, respectively.

In the case of `[N-]=[N+]=CC(=O)CCC(=O)C=[N+]=[N-]`, the growth was 105% in the assay on NCI-H23 lung; 100% in the assay on NCI-H226 lung; 95.8% in the assay on NCI-H322M lung; 92.6% with HOP-62 NSCLC; 112% in the assay with NCI-H460 lung; 90.6% in the assay with HOP-92 NSCLC. Also, the growth in the assay with NCI-H522 lung is 110%; with A549/ATCC NSCLC it was 113%; with 786-0 renal it was 99.3%; in the assay on COLO 205 colon, 117%; in the assay on DU-145 prostate, 127%; in the assay on K-562 leukemia, 83.9%. Besides, the growth is 96.3% in the assay with MALME-3M melanoma; 103% in the assay on MDA-MB-231 breast; 124% with RXF 393 renal; 121% with SF-268 CNS; 106% with SF-295 CNS; 88.3% in the assay with SF-539 CNS. The growth was 137% in the assay with UACC-257 melanoma and 102% in the assay on M14 melanoma.

In the case of `CCCN1C(=O)NC(=O)C(CC)(N2C(=O)c3c(F)c(F)c(F)c(F)c3C2=O)C1=O` (stereo not given), the growth was -52.1% (active) in the assay on NCI-H23 lung; 27.4% in the assay with NCI-H226 lung; -57.7% (active) with NCI-H322M lung; -57.3% (active) in the assay on HOP-62 NSCLC; -81% (active) in the assay with NCI-H460 lung; -50.5% (active) with HOP-92 NSCLC. For the same molecule, the growth with NCI-H522 lung was -82.3% (active); in the assay on A549/ATCC NSCLC, -64.7% (active); in the assay with 786-0 renal, -58.5% (active); in the assay with COLO 205 colon, -81.9% (active); with DU-145 prostate it was -98.9% (active); in the assay on K-562 leukemia it was -81.7% (active). Also, the growth in the assay on MALME-3M melanoma was -71.1% (active); in the assay with MDA-MB-231 breast it was -78.7% (active); in the assay on RXF 393 renal, -95.1% (active); in the assay with SF-268 CNS, -82.5% (active); in the assay on SF-295 CNS it was -68.6% (active); with SF-539 CNS it was -96.7% (active). In addition, the growth was -83.3% (active) with UACC-257 melanoma and -64.7% (active) with M14 melanoma.

For the molecule `O=C(NCCCN1CC1)Nc1cccc2ccccc12`, the growth in the assay with NCI-H23 lung is 104% and 92.7%; with NCI-H226 lung, 102% and 92.4%; in the assay with NCI-H322M lung, 116% and 102%; in the assay on HOP-62 NSCLC, 48.9% and 87.9%; in the assay with NCI-H460 lung, 109% and 91%; in the assay with HOP-92 NSCLC, 90.5%. The growth in the assay on NCI-H522 lung was 108% and 79.1%; with A549/ATCC NSCLC, 97.3% and 91.6%; in the assay on 786-0 renal it was 108% and 103%; in the assay on COLO 205 colon it was 106% and 103%; in the assay on DU-145 prostate it was 104% and 102%; in the assay with K-562 leukemia, 86.4%. In addition, the growth with MALME-3M melanoma is 75.8% and 104%; in the assay with MDA-MB-231 breast, 94.3% and 105%; in the assay on RXF 393 renal, 108% and 107%; with SF-268 CNS it was 83.5% and 96.9%; in the assay on SF-295 CNS it was 114% and 88.2%; with SF-539 CNS, 93.7% and 113%. In addition, the growth in the assay on UACC-257 melanoma is 96.9% and 94.2%; in the assay on M14 melanoma, 99.6% and 98.8%.

`CC(=O)OC1CC2(O)C(CCC3(C)C(c4ccc(=O)oc4)CCC32O)C2(C)CCC(OC3OC(CO)C(O)C(O)C3O)C=C12` (stereo not given): the growth is -57.2% (active) with NCI-H23 lung; -91.6% (active) with NCI-H226 lung; -81.6% (active) in the assay with NCI-H322M lung; -70.7% (active) in the assay on HOP-62 NSCLC; -75.3% (active) in the assay on NCI-H460 lung; -24.2% (active) in the assay with HOP-92 NSCLC. Besides, the growth in the assay on NCI-H522 lung is -39.2% (active); with A549/ATCC NSCLC, -72.9% (active); with 786-0 renal it was -74.6% (active); in the assay on COLO 205 colon it was -47.1% (active); in the assay with DU-145 prostate, -100% (active); with K-562 leukemia, -30.4% (active). Also, the growth with MALME-3M melanoma was -43.7% (active); in the assay with MDA-MB-231 breast, -20.3% (active); in the assay with RXF 393 renal, -45% (active); with SF-268 CNS, -97.4% (active); with SF-295 CNS it was -62.2% (active); with SF-539 CNS, -97.9% (active). Further, the growth is -62.3% (active) with UACC-257 melanoma and -78% (active) with M14 melanoma.

As for `CC[C@H](C)[C@H](NC(=O)c1ncccn1)C(=O)N(C)[C@H](C[C@@H](OC(C)=O)c1nc(C(=O)N[C@@H](Cc2ccccc2)C[C@H](C)C(=O)OC)cs1)C(C)C`, the growth in the assay on NCI-H23 lung is 40.9%; in the assay on NCI-H226 lung it was 51.2%; in the assay on NCI-H322M lung, 42%; in the assay on HOP-62 NSCLC it was 22.8%; in the assay with NCI-H460 lung, 10.8%; with HOP-92 NSCLC, 33.5%. Also, the growth was 0.376% (active) in the assay with NCI-H522 lung; 32.9% in the assay with A549/ATCC NSCLC; 38.5% in the assay on 786-0 renal; 4.56% (active) with COLO 205 colon; 9.45% (active) in the assay on DU-145 prostate; 7.26% (active) with K-562 leukemia. Moreover, the growth in the assay on MALME-3M melanoma was 60.7%; in the assay on MDA-MB-231 breast, 4.19% (active); in the assay with RXF 393 renal, -8.95% (active); in the assay on SF-268 CNS, 30.6%; with SF-295 CNS it was 14.4%; with SF-539 CNS it was -51.1% (active). For the same molecule, the growth with UACC-257 melanoma was 50.2%; in the assay on M14 melanoma, 5.61% (active).
